Data reported in paper PMC4336329 (PLoS ONE, 2015).
Hit rate of the full screen: of about 310,000 compounds, about 14,000 (4.5%) showed an effect of 50% or more. Effects have a minus sign here. The list comes from a sample in which strong results are over-represented; it also holds similar structures and randomly drawn compounds.

molecular target: human ether-à-go-go-related gene (hERG) potassium channel (human, UniProt Q12809); assay: primary screen, population patch clamp on CHO cells stably expressing hERG; higher = less effect of the substance
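Also: peak tail current of the secondary pulse compared with the same well before compound.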

Sequence of human ether-à-go-go-related gene (hERG) potassium channel (Q12809 whole entry, looked up): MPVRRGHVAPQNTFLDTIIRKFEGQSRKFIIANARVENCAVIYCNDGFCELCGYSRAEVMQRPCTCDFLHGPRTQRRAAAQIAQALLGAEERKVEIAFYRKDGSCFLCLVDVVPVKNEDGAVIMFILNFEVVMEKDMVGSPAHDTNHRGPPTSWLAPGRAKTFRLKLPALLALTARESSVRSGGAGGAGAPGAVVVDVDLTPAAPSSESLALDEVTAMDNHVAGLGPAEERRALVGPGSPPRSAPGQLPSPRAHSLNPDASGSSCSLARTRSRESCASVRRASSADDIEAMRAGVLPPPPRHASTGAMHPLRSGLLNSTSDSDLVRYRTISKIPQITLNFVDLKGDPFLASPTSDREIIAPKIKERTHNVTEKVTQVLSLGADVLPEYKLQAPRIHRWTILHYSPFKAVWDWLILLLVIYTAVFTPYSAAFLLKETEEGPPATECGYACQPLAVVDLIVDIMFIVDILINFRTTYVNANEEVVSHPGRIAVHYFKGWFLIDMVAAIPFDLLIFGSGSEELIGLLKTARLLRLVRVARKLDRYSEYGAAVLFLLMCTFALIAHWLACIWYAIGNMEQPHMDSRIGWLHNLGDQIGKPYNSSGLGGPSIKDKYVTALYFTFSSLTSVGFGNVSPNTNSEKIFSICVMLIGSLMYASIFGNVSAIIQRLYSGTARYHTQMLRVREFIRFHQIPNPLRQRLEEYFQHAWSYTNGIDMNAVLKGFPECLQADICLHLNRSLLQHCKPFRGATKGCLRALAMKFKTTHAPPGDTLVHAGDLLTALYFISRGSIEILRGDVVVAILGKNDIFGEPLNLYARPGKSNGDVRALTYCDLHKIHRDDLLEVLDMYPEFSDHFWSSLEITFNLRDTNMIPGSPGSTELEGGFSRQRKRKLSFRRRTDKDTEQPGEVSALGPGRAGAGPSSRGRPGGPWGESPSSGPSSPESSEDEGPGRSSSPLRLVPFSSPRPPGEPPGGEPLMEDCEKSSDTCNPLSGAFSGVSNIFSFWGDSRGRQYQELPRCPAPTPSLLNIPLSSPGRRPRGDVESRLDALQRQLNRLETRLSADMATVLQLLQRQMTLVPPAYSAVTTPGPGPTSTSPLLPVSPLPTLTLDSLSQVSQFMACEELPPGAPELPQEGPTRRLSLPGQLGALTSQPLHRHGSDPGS

Row | Structure (SMILES) | hERG current change (%, negative = inhibition) at 10uM
1 | CC1CCC(C(C)C)C(OC(=O)C[n+]2cc(-c3ccc(Cl)cc3)n3c2CCC3)C1.[Cl-] (centres unmarked) | -77.1%
2 | Cc1ccc2nc(Cl)c(CN(Cc3cccs3)C(=O)C3CC3)cc2c1 | 8.82%
3 | CC(C)(C)NC(=O)C(Cc1ccccc1)N1C(=O)c2ccccc2C1=O (centres unmarked) | 6.68%
4 | COc1ccccc1C1CC(c2ccc(Cl)cc2)Nc2ncnn21 (centres unmarked) | -44.8%
5 | Cc1cc(NS(=O)(=O)c2cccc([N+](=O)[O-])c2)no1 | 28.8%
6 | COc1ccc(C)cc1NC(=O)C1CCN(C(=O)C2CC(=O)N(c3ccc(C)cc3)C2)CC1 (centres unmarked) | -23.1%
7 | Cc1ccc(C(=O)C2CN3CCC2CC3)cc1.Cl (centres unmarked) | -37.4%
8 | COc1ccc(-n2c(Cc3ccccc3)nc3ccccc3c2=O)cc1 | -92.8%
9 | COc1ccc(N(C(=O)c2ccco2)C(C(=O)NC2CCCC2)c2cccs2)cc1OC (centres unmarked) | 1.89%
10 | Cc1ccccc1C(=O)N1CCC(C(=O)Nc2nc3ccc(F)cc3s2)CC1 | -42.8%
11 | CCOc1ccccc1NC(=S)NCCc1ccccc1 | 4.14%
12 | O=C(c1cc(-c2ccc(Cl)cc2)n(-c2ccc(Cl)c(Cl)c2)n1)N1CCOCC1 | -57%
13 | O=C(COC(=O)c1cc(=O)c2ccccc2o1)Nc1ccc2ccccc2c1 | 17.6%
14 | CC(C)(C)c1ccc(C(=O)NNC(=O)C(=O)N2CCCCC2)cc1 | 14.3%
15 | CC(=O)c1c(C)[nH]c(C(=O)Nc2ccc(Cl)cc2)c1C | -9.14%
16 | CCNC(=O)COC(=O)c1[nH]c(C)c(C(=O)OC)c1C | 8.24%
17 | O=C(O)CC1S/C(=N/N=C/C=C/c2ccccc2)NC1=O (centres unmarked) | 0.632%
18 | COc1ccc(C(=O)N2CCc3cc(OC)c(OC)cc3C2c2ccc(OC)c(OC)c2)cc1 (centres unmarked) | -12%
19 | COC(=O)Cn1c(=NC(=O)CCS(=O)(=O)c2ccccc2)sc2c(OC)ccc(OC)c21 | 6.2%

Row | Structure (SMILES) | hERG current change (%, negative = inhibition) at 10uM
20 | COc1ccc(Cl)cc1NC(=O)CN(C)C(=O)c1ccc(COc2ccccc2)cc1 | 13.5%
21 | Cc1ccc(C(=O)NCc2cccnc2)cc1S(=O)(=O)N1CCCCCC1 | -65.7%
22 | CNCc1c(OCc2ccc(F)cc2)ccc2ccccc12.Cl | -49.1%
23 | COc1ccc(NC(=O)COC(=O)CCCC2=NS(=O)(=O)c3ccccc3N2)cc1Cl | 38.8%
24 | Cc1c(C=O)c2ccccc2n1Cc1ccc(F)cc1 | -43.1%
25 | CCCOc1ccc(/C=N/NC(=O)C(C)Sc2ccccn2)cc1OCC (centres unmarked) | 14.9%
26 | CN(C)CCN(C(=O)CCS(=O)(=O)c1ccccc1)c1nc2cc3c(cc2s1)OCO3.Cl | 7.43%
27 | CC#CC(=O)N1CCC(CCC(=O)N(C)Cc2ccccc2)CC1 | -7.72%
28 | CCCn1c(N)c(C(=O)CN(C)CC(=O)Nc2ccc(F)cc2)c(=O)[nH]c1=O | -70.6%
29 | O=C(NCc1cccnc1)c1cc(-c2ccco2)on1 | 8.02%
30 | Cc1csc2nc(CSc3ccc(Cl)cc3)cn12 | -27.3%
31 | CC(C)NCC(O)c1ccc(C2CCCC2)cc1.O=C(O)/C=C\C(=O)O (centres unmarked) | -15.5%
32 | Cc1cc(-c2nc(C)c(C(=O)NNS(=O)(=O)c3ccccc3)s2)no1 | 11.9%
33 | COc1ccc(/C=C/C2=CCN(C)CC2)cc1.Cl | -19.7%
34 | CCOC(=O)C1CCCN(Cc2ccccc2Cl)C1 (centres unmarked) | -3.88%
35 | O=C(O)C1=C[C@H](c2coc3ccccc3c2=O)C[C@H](OCCCCO)O1 | 3.91%
36 | O=C(NCc1ccc2c(c1)OCO2)c1ccc(CSCc2cccc(Cl)c2)o1 | -11.1%
37 | O=C(NCc1ccccc1)c1cc(S(=O)(=O)N2CCCCC2)ccc1N1CCOCC1 | -20.1%
38 | Cc1ccn2c(-c3csc(NCc4ccco4)n3)c(C)nc2c1 | -64.9%

Row | Structure (SMILES) | hERG current change (%, negative = inhibition) at 10uM
39 | COC(=O)[C@@]12CCCN1[C@H](c1ccc(-c3ccccc3)cc1)[C@@H]1C(=O)N(C)C(=O)[C@@H]12.O=C(O)C(F)(F)F | -6.67%
40 | CN1CCN(Cc2cc(C(C)(C)C)c(O)c(C(C)(C)C)c2)CC1 | -15.1%
41 | O=C(C[n+]1ccc(C(=O)NCc2ccccc2)cc1)c1ccc(OC(F)F)cc1.[Br-] | -92.8%
42 | COc1ccc(CCNC(=O)CCc2nc3ccccc3[nH]2)cc1OC | -7.59%
43 | N#Cc1nc(COc2ccc(Cl)cc2)oc1N1CCN(Cc2ccccc2)CC1 | -1.08%
44 | COCCn1c(C)cc(C(=O)COC(=O)c2ccc(-n3nc(C)cc3C)cc2)c1C | 2.16%
45 | FC(F)(F)c1nc(N2CCCC2)ncc1-c1nnnn1-c1ccc(Cl)cc1 | -4.4%
46 | Cc1sc(NC(=O)C2CCCCC2C(=O)O)c(C(N)=O)c1-c1ccc(C(C)C)cc1 (centres unmarked) | -9.39%
47 | COc1ccc(CN(Cc2cccnc2)S(=O)(=O)c2ccc(-n3cnnn3)c(OC)c2)cc1 | -46.7%
48 | Cc1ccc(C(=O)NC2CC(=O)N(c3ccc4c(c3)OCCO4)C2)cc1[N+](=O)[O-] (centres unmarked) | 14.6%
49 | COc1cccc(CC(=O)OCC(=O)NC2(C#N)CCCCC2)c1 | 16.5%
50 | COc1ccc(OC)c(S(=O)(=O)NCC(c2ccc(F)cc2)N2CCN(C)CC2)c1 (centres unmarked) | -33.8%
51 | COc1ccc(CCN(Cc2cc3ccc(C)cc3[nH]c2=O)C(C)=O)cc1OC | -65.1%
52 | Cc1ccc(NS(=O)(=O)c2c(C)noc2C)cc1 | -55.1%
53 | Cc1cc(C)c2c(CCl)cc(=O)oc2c1 | -1.06%
54 | CN(CCc1ccccn1)C(=O)CCC1CCCN(C(=O)c2ccccn2)C1 (centres unmarked) | 21.8%
55 | CCOC(=O)C(CC)Sc1nc2c(c(=O)[nH]c(=O)n2C)n1CCc1ccccc1 (centres unmarked) | -67.8%
56 | Cc1cccc(NCc2ccccc2)c1 | 5.29%
